Active and inactive are the calls of the source.
Columns and labels:
Albumin (Bos taurus) = Albumin (Bos taurus) (UniProt P02769); experiment: compounds binding labelled BSA control protein – biochemical, small-molecule microarray, Alexa647 label, 635/667 nm fluorescence, artefact control for SMM control protein annotation, profiling panel (AID 1118); details: BSA-A647 binding, fluorescence 635 nm, higher = more signal;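 note: score merges 667 nm emission intensity and signal-to-noise per printed compound spot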
Chain of Albumin (Bos taurus) (P02769 whole entry, looked up): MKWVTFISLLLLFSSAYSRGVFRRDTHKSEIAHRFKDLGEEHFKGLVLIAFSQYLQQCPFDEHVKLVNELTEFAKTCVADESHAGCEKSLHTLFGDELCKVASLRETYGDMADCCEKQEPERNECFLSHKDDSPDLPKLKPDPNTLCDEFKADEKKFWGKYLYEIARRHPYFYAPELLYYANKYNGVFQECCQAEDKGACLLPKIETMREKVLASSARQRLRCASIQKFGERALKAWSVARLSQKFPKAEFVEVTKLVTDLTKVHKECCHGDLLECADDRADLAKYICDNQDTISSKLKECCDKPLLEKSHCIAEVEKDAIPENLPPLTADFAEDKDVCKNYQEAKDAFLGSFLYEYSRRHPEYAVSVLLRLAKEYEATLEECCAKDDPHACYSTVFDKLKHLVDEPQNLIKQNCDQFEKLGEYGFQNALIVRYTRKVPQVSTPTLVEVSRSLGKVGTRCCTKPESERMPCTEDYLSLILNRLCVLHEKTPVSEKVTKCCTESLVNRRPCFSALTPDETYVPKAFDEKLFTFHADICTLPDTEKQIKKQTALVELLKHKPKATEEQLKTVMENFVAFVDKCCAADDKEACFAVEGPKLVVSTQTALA

[1] = probe aXIP binding to arrayed compounds – biochemical, NeuroSMM set, 635/667 nm fluorescence, primary screen (AID 1119); details: small-molecule microarray, higher = more signal, called active from +8 up or from −8 down;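 note: probe is the protein aXip251-270 applied at 1 µg/mL to compound-printed slides; binding of probe to printed compounds measured as 667 nm fluorescence plus signal to noise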
[2] = probe aNOTCH3 binding on compound microarray – biochemical, small-molecule microarray, 635/667 nm fluorescence, primary screen (AID 1120); details: higher = more signal;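 note: probe is a biotin-tagged antibody raised against NOTCH3 rather than NOTCH3 protein; score merges spot fluorescence near 667 nm with spot signal to noise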
[3] = probe aNOTCH2 binding on compound microarray – biochemical, small-molecule microarray, 635/667 nm fluorescence, primary screen (AID 1121); details: higher = more signal;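 note: score merges feature fluorescence read at 667 nm with its signal to noise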
[4] = target: Carbonic anhydrase 2 (Homo sapiens) (UniProt P00918); experiment: compounds binding carbonic anhydrase 2 – biochemical, small-molecule microarray, Alexa647-labelled CAII, profiling panel (AID 1122); details: CAII-A647 binding fluorescence, higher = more signal
[5] = COS7 lysate on small-molecule microarray, probe aHis, 635 nm (AID 1123); details: COS7 cell lysate, fluorescence, higher = more signal;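 note: z-score combines 667nm fluorescence intensity with signal-to-noise per printed compound spot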
[6] = probe aLAP1 signal on lysate-treated microarray – cell lysate, small-molecule microarray, COS7 lysate, primary screen (AID 1124); details: probe aLAP1, fluorescence, higher = more signal;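 note: lysate comes from COS7 cells expressing LAP1 and is applied at 0.3 µg/mL; score merges spot fluorescence near 667 nm with signal-to-noise over triplicate slides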
Sam68 (KHDRBS1) = experiment: compounds binding KHDRBS1 protein – biochemical, small-molecule microarray, 635 nm fluorescence, primary screen (AID 1125); details: higher = more signal;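 note: score merges 667 nm channel intensity with signal to noise over triplicate slides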
[7] = tested on: Chordin-like protein 2 (CHRDL2); experiment: compounds binding chordin-like 2 – biochemical, small-molecule microarray, 635 nm fluorescence, primary screen (AID 1126); details: fluorescence 635 nm, higher = more signal;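 note: printed compound slides probed with Chrdl2 protein at 4 µg/mL for 1 h at 4 C; score merges 667 nm emission intensity with signal to noise over three replicate slides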
[8] = target: Concanavalin-A (Canavalia ensiformis) (UniProt P02866); experiment: compounds binding concanavalin A lectin – biochemical, small-molecule microarray, Alexa647 label, 635 nm, artefact control for SMM control protein annotation, primary screen (AID 1127); details: ConA-A647 binding fluorescence, higher = more signal;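 note: z combines 667 nm emission intensity with signal-to-noise across three replicate slides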
Chain of Concanavalin-A (Canavalia ensiformis) (P02866 whole entry, looked up): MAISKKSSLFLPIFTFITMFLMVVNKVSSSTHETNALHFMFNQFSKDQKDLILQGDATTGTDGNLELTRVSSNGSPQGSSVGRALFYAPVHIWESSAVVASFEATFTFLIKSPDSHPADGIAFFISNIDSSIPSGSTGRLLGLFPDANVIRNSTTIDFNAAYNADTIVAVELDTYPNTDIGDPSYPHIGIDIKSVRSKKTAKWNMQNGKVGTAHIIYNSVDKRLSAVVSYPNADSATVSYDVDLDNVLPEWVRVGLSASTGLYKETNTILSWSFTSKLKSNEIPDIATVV

[9] = compounds binding Alexa647 anti-His antibody – biochemical, small-molecule microarray, 635 nm fluorescence, artefact control for SMM control protein annotation, primary screen (AID 1128); details: higher = more signal;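 note: score merges feature fluorescence with signal-to-noise for each printed compound spot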
[10] = tested on: Human papillomavirus type 1a E7 protein (residues 1-88); experiment: HPV1a E7 small-molecule binders, primary screen, biochemical, small-molecule microarray, residues 1-88, 635 nm (AID 1129); details: small-molecule microarray binding, fluorescence 635 nm; higher = more signal
[11] = target: Focal adhesion kinase 1 (Homo sapiens) (UniProt Q05397); experiment: PTK2 protein binding on printed compound slides – biochemical, small-molecule microarray, 635/667 nm fluorescence, BSA, DTT, primary screen (AID 1130); details: 635 nm fluorescence, higher = more signal;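 note: composite of spot emission at 667 nm and signal to noise over triplicate slides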
Chain of Focal adhesion kinase 1 (Homo sapiens) (Q05397 whole entry, looked up): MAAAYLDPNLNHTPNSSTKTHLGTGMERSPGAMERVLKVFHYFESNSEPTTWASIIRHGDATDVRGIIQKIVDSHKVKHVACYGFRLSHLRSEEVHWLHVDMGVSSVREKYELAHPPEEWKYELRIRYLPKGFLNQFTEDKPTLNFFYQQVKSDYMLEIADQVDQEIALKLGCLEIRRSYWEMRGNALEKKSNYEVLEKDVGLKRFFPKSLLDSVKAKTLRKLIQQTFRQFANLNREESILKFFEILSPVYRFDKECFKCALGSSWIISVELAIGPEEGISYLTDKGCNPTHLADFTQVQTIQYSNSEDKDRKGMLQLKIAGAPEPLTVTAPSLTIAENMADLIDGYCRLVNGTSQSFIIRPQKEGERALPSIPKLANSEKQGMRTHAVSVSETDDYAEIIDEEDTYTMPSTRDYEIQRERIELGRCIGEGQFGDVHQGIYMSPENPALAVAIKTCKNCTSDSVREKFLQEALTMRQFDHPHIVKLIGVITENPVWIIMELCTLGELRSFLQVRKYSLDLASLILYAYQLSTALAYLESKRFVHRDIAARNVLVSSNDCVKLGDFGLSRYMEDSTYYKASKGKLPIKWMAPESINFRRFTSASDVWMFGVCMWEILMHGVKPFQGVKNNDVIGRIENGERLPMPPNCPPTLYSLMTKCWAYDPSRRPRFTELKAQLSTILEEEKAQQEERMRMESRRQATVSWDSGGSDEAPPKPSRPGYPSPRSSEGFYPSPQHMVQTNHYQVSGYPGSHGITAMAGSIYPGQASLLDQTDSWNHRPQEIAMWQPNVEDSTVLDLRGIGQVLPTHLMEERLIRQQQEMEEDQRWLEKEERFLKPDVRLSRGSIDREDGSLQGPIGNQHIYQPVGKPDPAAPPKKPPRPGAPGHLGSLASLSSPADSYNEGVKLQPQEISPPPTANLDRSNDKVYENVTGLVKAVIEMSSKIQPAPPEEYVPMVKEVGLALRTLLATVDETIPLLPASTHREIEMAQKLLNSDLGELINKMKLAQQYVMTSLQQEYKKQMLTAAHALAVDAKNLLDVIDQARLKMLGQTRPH

[12] = tested on: Fibrinogen (Alexa647-labelled); experiment: Alexa647-fibrinogen binding to printed small molecules – biochemical, small-molecule microarray, 635/667 nm fluorescence, artefact control for SMM control-protein annotation, profiling panel (AID 1131); details: fibrinogen-A647 binding fluorescence, higher = more signal;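 note: z-score merges 667 nm fluorescence with per-spot signal-to-noise over triplicate slides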
[13] = target: Follistatin (Homo sapiens) (UniProt P19883); experiment: FST protein binding to printed compounds – biochemical, small-molecule microarray, 635/667 nm fluorescence, primary screen (AID 1132); details: 635 nm fluorescence, higher = more signal
Chain of Follistatin (Homo sapiens) (P19883 whole entry, looked up): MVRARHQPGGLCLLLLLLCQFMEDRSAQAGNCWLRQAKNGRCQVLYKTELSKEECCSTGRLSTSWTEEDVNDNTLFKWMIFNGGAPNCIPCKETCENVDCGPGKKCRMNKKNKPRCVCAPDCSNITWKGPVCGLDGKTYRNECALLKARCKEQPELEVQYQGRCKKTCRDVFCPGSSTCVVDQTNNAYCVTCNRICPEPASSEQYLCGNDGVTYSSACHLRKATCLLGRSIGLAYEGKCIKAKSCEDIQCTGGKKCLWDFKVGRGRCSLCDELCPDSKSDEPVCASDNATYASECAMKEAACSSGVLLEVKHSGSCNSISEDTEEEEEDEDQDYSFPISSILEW

[14] = target: Fibroblast growth factor 2 (Homo sapiens) (UniProt P09038); experiment: basic fibroblast growth factor binding to printed compounds – biochemical, small-molecule microarray, 635/667 nm fluorescence, primary screen (AID 1133); details: FGF2, fluorescence 635/667, higher = more signal
Chain of Fibroblast growth factor 2 (Homo sapiens) (P09038 whole entry, looked up): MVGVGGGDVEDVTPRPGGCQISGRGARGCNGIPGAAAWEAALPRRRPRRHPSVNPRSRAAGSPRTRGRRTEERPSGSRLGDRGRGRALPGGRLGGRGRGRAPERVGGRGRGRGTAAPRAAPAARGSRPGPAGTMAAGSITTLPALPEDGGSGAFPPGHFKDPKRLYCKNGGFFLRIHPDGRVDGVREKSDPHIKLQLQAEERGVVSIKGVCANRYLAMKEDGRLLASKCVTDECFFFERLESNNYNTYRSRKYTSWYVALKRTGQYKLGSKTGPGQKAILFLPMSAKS

[15] = JC-1 mitochondrial potential readout, lung cancer cells – cell-based, A549, JC-1 fluorescence, basal, 24 h, 100 nL, profiling panel (AID 1138); details: higher = more signal;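 note: A549 lung adenocarcinoma cells under basal conditions with no added stimulus; test concentration not given here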
Lefty1 = Lefty1 protein binding to printed compounds – biochemical, small-molecule microarray, 635/667 nm fluorescence, primary screen (AID 1139); details: fluorescence 635/667, higher = more signal
[16] = tested on: wheat germ agglutinin (Triticum aestivum), Alexa647-labelled; experiment: Alexa647-WGA lectin binding to printed small molecules – biochemical, small-molecule microarray, 635/667 nm fluorescence, artefact control for SMM control-protein annotation, profiling panel (AID 1140); details: WGA-A647 binding, 635 nm fluorescence, higher = more signal;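 note: score merges 667 nm feature emission with signal to noise over triplicate slides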
[17] = target: Luciferin 4-monooxygenase (Photinus pyralis) (UniProt P08659); experiment: inhibition of purified Photinus pyralis luciferase – biochemical, luminescence, purified enzyme, 2006 set, primary screen (AID 1141); details: purified firefly luciferase, SteadyGlo luminescence, 30 min; higher = more signal, called active from +8 up or from −8 down;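 note: cell-free assay with purified firefly luciferase at 100 ng per well in PBS; test concentration not given here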
Chain of Luciferin 4-monooxygenase (Photinus pyralis) (P08659 whole entry, looked up): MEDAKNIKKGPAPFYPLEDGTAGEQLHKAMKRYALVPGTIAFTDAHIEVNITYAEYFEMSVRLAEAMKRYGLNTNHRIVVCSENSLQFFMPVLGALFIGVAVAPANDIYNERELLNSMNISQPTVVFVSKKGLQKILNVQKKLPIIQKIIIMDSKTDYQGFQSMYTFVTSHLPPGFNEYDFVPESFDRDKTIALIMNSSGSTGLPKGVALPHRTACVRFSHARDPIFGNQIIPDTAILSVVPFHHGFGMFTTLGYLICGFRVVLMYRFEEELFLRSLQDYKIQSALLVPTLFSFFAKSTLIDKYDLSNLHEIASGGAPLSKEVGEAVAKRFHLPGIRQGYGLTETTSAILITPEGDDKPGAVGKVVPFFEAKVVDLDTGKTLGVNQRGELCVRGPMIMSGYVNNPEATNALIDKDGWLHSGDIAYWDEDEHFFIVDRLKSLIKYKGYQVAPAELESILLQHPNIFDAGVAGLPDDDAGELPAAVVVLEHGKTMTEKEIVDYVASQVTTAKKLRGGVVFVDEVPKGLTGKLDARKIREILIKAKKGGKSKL

SMILES	composite z-score (Albumin (Bos taurus))	composite Z-score [1]	composite z-score [2]	composite z-score [3]	composite z-score [4]	composite z-score [5]	composite z-score [6]	composite z-score (Sam68 (KHDRBS1))	composite z-score [7]	composite z-score [8]	composite z-score [9]	composite z-score [10]	composite z-score [11]	composite z-score [12]	composite z-score [13]	composite z-score [14]	z-score [15]	composite z-score (Lefty1)	composite z-score [16]	z-score [17]
CCCC[C@H]1C[C@@H]1[C@@H]1N(P(=O)(c2ccccc2)c2ccccc2)C[C@@](O)(c2ccccc2)CC12CC2	0.951	0.863 (inactive)	0.169	0.0525	0.374	2.28	0.473	0.944	-1.95	0.499	0.127	0.973	0.663	0.955	0.208	0.0514	-1.57	-1.06	0.727	2.35 (inactive)
O=C(O)C1N=C(c2ccc(OCCCO)cc2)N(c2ccccc2)O1 (stereo not given)	0.811	0.488 (inactive)	0.0967	-0.037	0.589	0.321	-0.287	1.3	0.153	0.658	1.73	1.1	0.817	0.953	1.3	1.18	0.0657	0.369	0.207	-7.84 (inactive)
C[C@H]1C2[C@H](Cc3ccccc3)NC(=O)[C@]23C(=O)NCC(=O)N2CCC[C@H]2C(=O)NC/C=C/CCC/C=C/C3[C@@H]2O[C@]12C (stereo not given in full)	-0.677	-0.695 (inactive)	-0.136	-0.179	-0.17	-0.18	0.053	-1.51	-0.143	-1.27	0.295	-1.28	-0.502	-0.489	-0.0491	-0.0881	-0.979	-0.0374	-0.704	-0.44 (inactive)
COC(=O)[C@@]1(Cc2ccc(F)cc2)[C@H]2c3cc(C(=O)N(C)C)n(Cc4ccc(C)o4)c3C[C@H]2CN1C(=O)c1ccccc1	-0.373	0.444 (inactive)	1.6	0.992	0.458	3.29	1.13	0.47	-0.852	-1.67	1.17	0.761	-0.42	-1.92	-1.96	-1.4	0.546	-1.2	0.319	0.483 (inactive)
O=C1O[C@@H](c2ccccc2)[C@@H](c2ccccc2)N2[C@@H](c3ccc(OCCO)cc3)[C@]3(C(=O)Nc4ccc(C#CC5=CCCCC5)cc43)[C@@H](C(=O)N3CCCCCCC3)[C@H]12	0.425	4.13 (inactive)	1.87	0.988	0.776	3.59	1.6	1.28	1.42	1.13	1.41	1.23	1.55	0.772	1.39	1.09	-1.02	1.55	1.46	-1.13 (inactive)
COC(=O)c1c2oc(c1C(=O)OC)C(=O)N[C@@H](C(C)C)Cn1cc(nn1)C1(CCCCC1)NC(=O)N[C@H](CO)CC2	-0.0901	-0.203 (inactive)	-0.122	-0.0761	0.828	1.18	-0.0841	0.194	0.199	0.689	0.591	-0.159	-0.0947	0.209	0.515	1.58	2.2	0.102	0.0969	-1.3 (inactive)
C=CC[C@@]1(C(=O)N2CCCCC2)N=C(c2ccc(OCCCO)cc2)O[C@@H]1c1ccccc1N=[N+]=[N-]	0.82	-0.797 (inactive)	0.185	0.0497	0.443	2.41	-0.0724	1.29	-0.294	1.04	2.24	1.23	0.407	0.957	1.09	0.162	-0.35	0.0928	1.06	-10.4 (active)
[N-]=[N+]=NCc1ccccc1C[C@@]1(C(=O)NCC(O)CO)N=C(c2ccc(OCCCO)cc2)O[C@@H]1c1ccccc1 (stereo not given in full)	0.992	-0.191 (inactive)	-0.0077	0.0996	0.432	2.82	-0.177	0.331	-0.247	-1.11	1.86	0.0034	-0.225	-0.513	0.602	-0.287	0.663	-1.7	0.276	-1.69 (inactive)
O=C1OCC=C[C@H]2OC34C=CCN(Cn5nnc6ccccc65)C(=O)[C@H]3N(CCCCCO)C(=O)[C@@H]4[C@@H]12 (stereo not given in full)	-0.552	0.177 (inactive)	-0.211	-0.108	0.9	1.34	0.435	-0.171	-1.87	-0.727	0.181	-0.185	-0.34	-0.566	-0.997	-0.846	-1.47	-0.992	1.25	0.365 (inactive)
NC(=O)NCC#Cc1ccc2c(c1)[C@]1(C(=O)N2)[C@H](C(=O)O)[C@H]2C(=O)O[C@H](c3ccccc3)[C@H](c3ccccc3)N2[C@@H]1c1ccc(O)cc1	0.424	0.116 (inactive)	0.207	0.314	0.205	0.361	-0.464	0.102	0.265	0.888	0.0795	0.0885	0.06	0.972	1.31	0.153	-1.01	0.654	0.642	-1.5 (inactive)
O=C1[C@H]2C=C(Br)[C@H](C[C@@H]2OCCCCCCO)[C@@]12CO2	-0.699	0.926 (inactive)	0.265	-0.0064	-0.382	-0.469	0.206	-0.733	0.0547	-1.57	-0.847	-1.57	-0.191	-1.94	-0.266	0.263	-0.363	-0.406	-2.03	0.364 (inactive)
